Results filed as inconclusive are left out. Entries that show only a call come without a potency. Calls of active or inactive are those of the source. Unless noted, calls follow the shape of the full dose curve.
What was measured:
[1] = qHTS for Inhibitors of the Functional Ribonucleoprotein Complex (vRNP) of Lassa (LASV) Arenavirus: LASV Primary Screen - GLuc reporter signal (AID 1347082; calls by dose curve; tested in HEK293 reporter line; also: series mostly up to about 57 µM; nearly all actives have a fitted effect of over 60% in size)
[2] = qHTS for Inhibitors of the Functional Ribonucleoprotein Complex (vRNP) of Lassa (LASV) Arenavirus: Viability assay - alamar blue signal for LASV Primary Screen (AID 1347083; calls by dose curve; tested in HEK293 reporter line; also: series mostly up to about 57 µM; nearly all actives have a fitted effect of over 80% in size)
[3] = qHTS for Inhibitors of the Functional Ribonucleoprotein Complex (vRNP) of Lymphocytic Choriomeningitis Arenaviruses (LCMV): Viability assay - alamar blue signal for LCMV Primary Screen (AID 1347085; calls by dose curve; tested in HEK293 reporter line; also: series mostly up to about 57 µM; nearly all actives have a fitted effect of over 80% in size)
[4] = molecular target: Nucleoprotein (Lymphocytic choriomeningitis virus (strain Armstrong)) (UniProt P09992); assay: qHTS for Inhibitors of the Functional Ribonucleoprotein Complex (vRNP) of Lymphocytic Choriomeningitis Arenaviruses (LCMV): LCMV Primary Screen - GLuc reporter signal (AID 1347086); also: series mostly up to about 57 µM; nearly all actives have a fitted effect of over 70% in size
[5] = qHTS of pediatric cancer cell lines to identify multiple opportunities for drug repurposing: Primary screen for DAOY cells (AID 1347090; active = well fitted curve in the direction sought with a large enough effect; an effect the other way counts as inactive or inconclusive; also: potency is read from the fitted curve at half-maximal effect; nearly all actives have a fitted effect of over 55% in size)
Outline: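 Eight- or eleven-point concentration series, 48 h treatment at 37 degrees C in growth media; readout CellTiter-Glo luminescence. Potency and efficacy were taken from the concentration-response curves.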

[6] = qHTS of pediatric cancer cell lines to identify multiple opportunities for drug repurposing: Primary screen for SK-N-MC cells (AID 1347093; active = well fitted curve in the direction sought with a large enough effect; an effect the other way counts as inactive or inconclusive; also: potency is read from the fitted curve at half-maximal effect)
Outline: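 Metabolically active cells were quantified by ATP-dependent luminescence (CellTiter-Glo, 15 min at room temperature) following 48 h treatment. Cells had been plated at 500-1,000 per well and settled for 5 h beforehand.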

[7] = qHTS of pediatric cancer cell lines to identify multiple opportunities for drug repurposing: Primary screen for BT-37 cells (AID 1347094; active = well fitted curve in the direction sought with a large enough effect; an effect the other way counts as inactive or inconclusive; also: potency is read from the fitted curve at half-maximal effect)
Outline: (§1)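 Phenotypic viability qHTS, 48 h compound exposure, CellTiter-Glo luminescence read-out; multi-concentration dosing so that potency and efficacy derive directly from the primary screen's curves.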

[8] = qHTS of pediatric cancer cell lines to identify multiple opportunities for drug repurposing: Primary screen for Saos-2 cells (AID 1347097; active = well fitted curve in the direction sought with a large enough effect; an effect the other way counts as inactive or inconclusive; also: potency is read from the fitted curve at half-maximal effect; nearly all actives have a fitted effect of over 40% in size)
Outline: as §1

Sequence of Nucleoprotein (Lymphocytic choriomeningitis virus (strain Armstrong)) (P09992 whole entry, looked up): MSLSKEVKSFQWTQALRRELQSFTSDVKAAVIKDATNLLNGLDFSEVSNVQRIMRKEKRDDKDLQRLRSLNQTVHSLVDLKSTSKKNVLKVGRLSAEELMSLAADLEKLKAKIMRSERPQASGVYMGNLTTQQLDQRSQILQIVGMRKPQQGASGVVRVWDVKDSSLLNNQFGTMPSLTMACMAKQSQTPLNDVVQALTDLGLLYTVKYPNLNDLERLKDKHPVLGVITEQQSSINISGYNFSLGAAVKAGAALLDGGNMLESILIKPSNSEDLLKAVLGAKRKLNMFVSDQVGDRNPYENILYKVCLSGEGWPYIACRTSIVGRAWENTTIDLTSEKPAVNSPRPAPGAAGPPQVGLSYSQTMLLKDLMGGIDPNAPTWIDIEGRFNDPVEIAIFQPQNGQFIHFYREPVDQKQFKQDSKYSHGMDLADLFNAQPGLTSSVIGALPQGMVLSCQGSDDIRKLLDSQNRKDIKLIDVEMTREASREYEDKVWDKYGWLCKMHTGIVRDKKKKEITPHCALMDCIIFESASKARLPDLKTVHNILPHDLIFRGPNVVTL

## O=C1O[C@H]([C@@H](O)CO)C(O)=C1O
[1]
  Potency: inactive
[2]
  Potency: inactive
[3]
  Potency: inactive
[4]
  Potency: inactive

## O=C1CC2(CCCC2)CC(=O)N1CCNCC1COc2ccccc2O1 (centres undefined)
[1]
  Potency: inactive
[2]
  Potency: inactive
[3]
  Potency: inactive
[4]
  Potency: inactive

## OCC(CO)N[C@H]1C[C@](O)(CO)[C@@H](O)[C@H](O)[C@H]1O
[1]
  Potency: inactive
[2]
  Potency: inactive
[3]
  Potency: inactive
[4]
  Potency: inactive

## C[C@H]1C[C@H]2[C@@H]3CCC4=CC(=O)C=C[C@]4(C)[C@@]3(Cl)[C@@H](O)C[C@]2(C)[C@@]1(O)C(=O)CO
[1]
  Potency: inactive
[2]
  Potency: inactive
[3]
  Potency: inactive
[4]
  Potency: inactive

## CCCCOc1ccc(C(=O)CCN2CCCCC2)cc1
[1]
  Potency: inactive
[2]
  Potency: inactive
[3]
  Potency: inactive
[4]
  Potency: inactive

## Cc1cccc(N(C)C(=S)Oc2ccc3c(c2)C2CCC3C2)c1 (centres undefined)
[1]
  Potency: inactive
[2]
  Potency: inactive
[3]
  Potency: inactive
[4]
  Potency: inactive

## CC(C)OC(=O)c1cc2c(OCC(O)CNC(C)(C)C)cccc2[nH]1 (centres undefined)
[1]
  Potency: inactive
[2]
  Potency: inactive
[3]
  Potency: inactive
[4]
  Potency: inactive

## O=C1NC(=O)[C@@]2(CCOc3ccc(F)cc32)N1
[1]
  Potency: inactive
[2]
  Potency: inactive
[3]
  Potency: inactive
[4]
  Potency: inactive

## C/C=C(/C(=C/C)c1ccc(O)cc1)c1ccc(O)cc1
[1]
  Potency: inactive
[2]
  Potency: inactive
[3]
  Potency: inactive
[4]
  Potency: inactive

## CCCCOC(=O)CCCCCCCCC(=O)OCCCC
[1]
  Potency: inactive
[2]
  Potency: inactive
[3]
  Potency: inactive
[4]
  Potency: inactive

## CN1CC(=O)N2[C@H](c3ccc4c(c3)OCO4)c3[nH]c4ccccc4c3C[C@@H]2C1=O
[1]
  Potency: inactive
[2]
  Potency: inactive
[3]
  Potency: inactive
[4]
  Potency: inactive

## CN1[C@@H]2CC[C@H]1CC(NC(=O)n1c(=O)[nH]c3ccccc31)C2 (some centres undefined)
[1]
  Potency: inactive
[2]
  Potency: inactive
[3]
  Potency: inactive
[4]
  Potency: inactive

## Clc1ccc(Cn2c(CN3CCCC3)nc3ccccc32)cc1
[1]
  Potency: inactive
[2]
  Potency: inactive
[3]
  Potency: inactive
[4]
  Potency: inactive

## c1ccc(OCc2ccc(CCCN3CCOCC3)cc2)cc1
[1]
  Potency: inactive
[2]
  Potency: inactive
[3]
  Potency: inactive
[4]
  Potency: inactive

## CCC(C)(C)c1ccc(CC(C)CN2C[C@@H](C)O[C@@H](C)C2)cc1 (some centres undefined)
[1]
  Potency: inactive
[2]
  Potency: inactive
[3]
  Potency: inactive
[4]
  Potency: inactive

## C#Cc1ccc(-c2ccccc2F)cc1
[1]
  Potency: inactive
[2]
  Potency: inactive
[3]
  Potency: inactive
[4]
  Potency: inactive

## CC1=C(CC(=O)O)c2cc(F)ccc2/C1=C\c1ccc(S(C)(=O)=O)cc1
[1]
  Potency: inactive
[2]
  Potency: inactive
[3]
  Potency: inactive
[4]
  Potency: inactive

## CC1=C(C)C(=O)C(CCCCC#CCCCC#CCO)=C(C)C1=O
[1]
  Potency: inactive
[2]
  Potency: inactive
[3]
  Potency: inactive
[4]
  Potency: inactive

## CC(=O)OCC(=O)[C@@]1(O)CC[C@H]2[C@@H]3CCC4=CC(=O)C=C[C@]4(C)[C@H]3[C@@H](O)C[C@@]21C
[1]
  Potency: inactive
[2]
  Potency: inactive
[3]
  Potency: inactive
[4]
  Potency: inactive

## CC(=O)Nc1ccc(S(=O)(=O)Nc2ccc([N+](=O)[O-])cc2)cc1
[1]
  Potency: inactive
[2]
  Potency: inactive
[3]
  Potency: inactive
[4]
  Potency: inactive

## O=C(CCCN1CC=C(n2c(=O)[nH]c3ccccc32)CC1)c1ccc(F)cc1
[1]
  Potency: inactive
[2]
  Potency: inactive
[3]
  Potency: inactive
[4]
  Potency: inactive

## CC(=O)[C@@]1(O)CC[C@H]2[C@@H]3C[C@H](C)C4=CC(=O)CC[C@]4(C)[C@H]3CC[C@@]21C
[1]
  Potency: inactive
[2]
  Potency: inactive
[3]
  Potency: inactive
[4]
  Potency: inactive

## CN(C)CC[C@@H](c1ccc(Cl)cc1)c1ccccn1
[1]
  Potency: inactive
[2]
  Potency: inactive
[3]
  Potency: inactive
[4]
  Potency: inactive

## CO[C@@H]1[C@@H](O[C@@H]2O[C@H](C)[C@@H](O[C@H]3C[C@@](C)(O)[C@@H](O)[C@H](C)O3)[C@H](N(C)C)[C@H]2O)[C@@H](CC=O)C[C@@H](C)[C@@H](O[C@@H]2CC[C@H](N(C)C)[C@@H](C)O2)/C=C/C=C/C[C@@H](C)OC(=O)C[C@H]1OC(C)=O
[1]
  Potency: inactive
[2]
  Potency: inactive
[3]
  Potency: inactive
[4]
  Potency: inactive

## COc1ccc2c(c1)c(CC(=O)O)c(C)n2C(=O)c1ccc(Cl)cc1
[1]
  Potency: inactive
[2]
  Potency: inactive
[3]
  Potency: inactive
[4]
  Potency: inactive

## CN(C)CCOc1ccccc1Cc1ccccc1
[1]
  Potency: inactive
[2]
  Potency: inactive
[3]
  Potency: inactive
[4]
  Potency: inactive

## CCCCNc1ccc(C(=O)OCCN(CC)CC)cc1
[1]
  Potency: inactive
[2]
  Potency: inactive
[3]
  Potency: inactive
[4]
  Potency: inactive

## CCCCCCCCCCCC[N+](C)(C)CCOc1ccccc1
[1]
  Potency: inactive
[2]
  Potency: inactive
[3]
  Potency: inactive
[4]
  Potency: inactive
[5]
  Potency: 26.6 µM (active)
[6]
  Potency: 6.68 µM (active)
[7]
  Potency: 30.9 µM (active)
[8]
  Potency: 13.3 µM (active)

## COc1ccc2c(c1OC)C(=O)O[C@@H]2[C@H]1c2c(cc3c(c2OC)OCO3)CCN1C
[1]
  Potency: inactive
[2]
  Potency: inactive
[3]
  Potency: inactive
[4]
  Potency: inactive

## CNC[C@H](O)c1ccc(O)c(O)c1
[1]
  Potency: inactive
[2]
  Potency: inactive
[3]
  Potency: inactive
[4]
  Potency: inactive
